Test results: PubChem BioAssay
Records with an inconclusive call do not appear. Active and inactive are the calls of the source.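 How the source made its calls, unless noted: active means normalized viability below 100% at a tested concentration; inactive means the rest.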

Legend:
[1] = viability loss in pontine glioma line – cell-based, SU-DIPG-XVII, MIPE5.0, CellTiter-Glo, qHTS, dose response (AID 1347060; cut-off not given, nearly all actives have AC50 up to about 26 µM;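 on AC50: cells exposed to compound for 48 hours before viability readout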); details: CellTiter-Glo ATP luminescence
[2] = viability loss in pontine glioma line – cell-based, SU-DIPG-XIII, MIPE4.0, CellTiter-Glo, qHTS, dose response (AID 1347061; cut-off not given, nearly all actives have AC50 up to about 37 µM;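 further: cells exposed to compound for 48 hours before readout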); details: CellTiter-Glo ATP luminescence
[3] = viability loss in pontine glioma line – cell-based, SU-DIPG-XXV, MIPE5.0, CellTiter-Glo, qHTS, dose response (AID 1347065; cut-off not given, nearly all actives have AC50 up to about 26 µM;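 further: cells exposed to compound for 48 hours before ATP readout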); details: CellTiter-Glo ATP luminescence
[4] = growth inhibition of DIPG cells – cell-based, MIPE4.0 library, CellTiter-Glo luminescence, qHTS (AID 1347066; cut-off not given, nearly all actives have AC50 up to about 30 µM;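 further: cells exposed to compound for 48 hours before readout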); details: SU-DIPG-VI viability, CellTiter-Glo ATP luminescence
[5] = viability loss in pontine glioma line – cell-based, SU-DIPG-IV, MIPE4.0, CellTiter-Glo, qHTS, dose response (AID 1347063; cut-off not given, nearly all actives have AC50 up to about 30 µM;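 further: compound exposure lasted 48 hours before the viability readout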); details: CellTiter-Glo ATP luminescence
[6] = JHH-DIPG-1 glioma cell viability, MIPE5.0 library, CellTiter-Glo luminescence, qHTS (AID 1347067; cut-off not given, nearly all actives have AC50 up to about 26 µM;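 further: cells exposed to compound for 48 hours before readout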); details: JHH-DIPG-1 glioma viability, CellTiter-Glo ATP luminescence
[7] = viability loss with induced miR-34 in A549 – imaging, A549 dox-inducible miR-34, nuclei and caspase counts, primary screen (AID 1347080;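 active means compounds whose cell count with miR-34 switched on is under 0.7 times the count with it off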); details: A549 miR-34 inducible, Hoechst nuclei count, 48 h
[8] = MELAS cybrid and Rieske KO viability enhancers – cell-based, MELAS cybrids, Rieske KO mouse fibroblasts, CellTiter-Glo, primary screen (AID 1508586;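 active means mean z-score across replicates of 1.96 or higher in either the MELAS or the Rieske mutant cell line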;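 further: z relative to plate mean and SD of compound and empty wells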); details: low glucose
[9] = drug combination growth inhibition, ovarian cancer – cell-based, oncology-focused library, rucaparib conditional, profiling panel (AID 1508598); details: patient-derived ovarian cancer cells, CellTiter-Glo viability, 144 h, stronger effect = lower value
[10] = viability loss in pontine glioma line – cell-based, SU-DIPG-XIII, MIPE5.0, CellTiter-Glo, qHTS, dose response (AID 1347064; cut-off not given, nearly all actives have AC50 up to about 23 µM;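 on AC50: cells exposed to compound for 48 hours before the viability read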); details: CellTiter-Glo ATP luminescence
[11] = compounds altering HSF1 focus formation in cells – imaging, Selleck Cancer Library (AID 1347162; in the data active means plate-normalised HSF1 focus index below about 0.46); details: human cells, HSF1 nuclear foci imaging, at 10 µM; SSMD: measured here: HSF1 foci SSMD mean; cell count: measured here: cell number; plate-normalised HSF1 focus index: stronger effect = lower value
[12] = growth inhibition of DIPG cells – cell-based, MIPE5.0 library, qHTS (AID 1347068; cut-off not given, nearly all actives have IC50 up to about 30 µM); details: SU-DIPG-XXV viability
[13] = stronger effect = lower value, cell number ratio, induced over uninduced
[14] = measured here: relative caspase fold change +Dox/-Dox
[15] = measured here: total cells with miR-34 induction, stronger effect = lower value
[16] = measured here: total cells without miR-34 induction
[17] = MELAS cybrid survival, CellTiter-Glo 48 h, stronger effect = higher value
[18] = Rieske KO mouse fibroblast survival, CellTiter-Glo 72 h
[19] = at 0.000305 µM, OCI-C5x cells, with rucaparib 10 µM, 100% = cells with rucaparib alone
[20] = at 0.000305 µM, OCI-C5x cells, without rucaparib
[21] = at 0.000305 µM, OCI-P5x cells, with rucaparib 20 µM, 100% = cells with rucaparib alone
[22] = at 0.000305 µM, OCI-P5x cells, without rucaparib
[23] = at 0.00122 µM, OCI-C5x cells, with rucaparib 10 µM, 100% = cells with rucaparib alone
[24] = at 0.00122 µM, OCI-C5x cells, without rucaparib
[25] = at 0.00122 µM, OCI-P5x cells, with rucaparib 20 µM, 100% = cells with rucaparib alone
[26] = at 0.00122 µM, OCI-P5x cells, without rucaparib
[27] = at 0.00488 µM, OCI-C5x cells, with rucaparib 10 µM, 100% = cells with rucaparib alone
[28] = at 0.00488 µM, OCI-C5x cells, without rucaparib
[29] = at 0.00488 µM, OCI-P5x cells, with rucaparib 20 µM, 100% = cells with rucaparib alone
[30] = at 0.00488 µM, OCI-P5x cells, without rucaparib
[31] = at 0.0195 µM, OCI-C5x cells, with rucaparib 10 µM, 100% = cells with rucaparib alone
[32] = at 0.0195 µM, OCI-C5x cells, without rucaparib
[33] = at 0.0195 µM, OCI-P5x cells, with rucaparib 20 µM, 100% = cells with rucaparib alone
[34] = at 0.0195 µM, OCI-P5x cells, without rucaparib
[35] = at 0.0781 µM, OCI-C5x cells, with rucaparib 10 µM, 100% = cells with rucaparib alone
[36] = at 0.0781 µM, OCI-C5x cells, without rucaparib
[37] = at 0.0781 µM, OCI-P5x cells, with rucaparib 20 µM, 100% = cells with rucaparib alone
[38] = at 0.0781 µM, OCI-P5x cells, without rucaparib
[39] = at 0.313 µM, OCI-C5x cells, with rucaparib 10 µM, 100% = cells with rucaparib alone
[40] = at 0.313 µM, OCI-C5x cells, without rucaparib
[41] = at 0.313 µM, OCI-P5x cells, with rucaparib 20 µM, 100% = cells with rucaparib alone
[42] = at 0.313 µM, OCI-P5x cells, without rucaparib
[43] = at 1.25 µM, OCI-C5x cells, with rucaparib 10 µM, 100% = cells with rucaparib alone
[44] = at 1.25 µM, OCI-C5x cells, without rucaparib
[45] = at 1.25 µM, OCI-P5x cells, with rucaparib 20 µM, 100% = cells with rucaparib alone
[46] = at 1.25 µM, OCI-P5x cells, without rucaparib
[47] = at 5 µM, OCI-C5x cells, with rucaparib 10 µM, 100% = cells with rucaparib alone
[48] = at 5 µM, OCI-C5x cells, without rucaparib
[49] = at 5 µM, OCI-P5x cells, with rucaparib 20 µM, 100% = cells with rucaparib alone
[50] = at 5 µM, OCI-P5x cells, without rucaparib

Cc1cc(C(=O)N2CCN(c3cccc(Cl)c3)CC2)n(-c2ccccc2)n1
inactive: outcome [2] | outcome [4]
active: AC50 [1] 7.42 µM | AC50 [3] 9.34 µM

Cn1c(Nc2ccc(C(F)(F)F)cc2)nc2cc(Oc3ccnc(-c4ncc(C(F)(F)F)[nH]4)c3)ccc21
active: AC50 [1] 5.25 µM | AC50 [2] 16.6 µM | AC50 [5] 0.132 µM | AC50 [3] 0.372 µM | AC50 [4] 3.32 µM | AC50 [6] 2.63 µM
0.95: fold change [7, 14]
2230: cell count [7, 15]
inactive: fold change [7, 13] 0.96 | z-score [8, 17] 0.723
0.357: z-score [8, 18]
2330: cell count [7, 16]

Nc1cccc2c1C(=O)N(C1CCC(=O)NC1=O)C2=O (stereo unspecified)
8200: cell count [7, 15]
0.628: z-score [8, 18]
inactive: outcome [1] | outcome [2] | outcome [5] | outcome [4] | outcome [6] | fold change [7, 13] 0.865 | z-score [8, 17] 0.05 | viability [9, 19] 110% | viability [9, 20] 124% | viability [9, 21] 110% | viability [9, 22] 127% | viability [9, 23] 109% | viability [9, 24] 124% | viability [9, 25] 107% | viability [9, 26] 125% | viability [9, 27] 112% | viability [9, 28] 121% | viability [9, 29] 102% | viability [9, 30] 118% | viability [9, 31] 115% | viability [9, 32] 125% | viability [9, 33] 105% | viability [9, 34] 114% | viability [9, 35] 117% | viability [9, 36] 112% | viability [9, 37] 104% | viability [9, 38] 118% | viability [9, 39] 110% | viability [9, 40] 116% | viability [9, 42] 107% | viability [9, 43] 118% | viability [9, 44] 117% | viability [9, 47] 105% | viability [9, 48] 110%
active: AC50 [3] 0.00118 µM | viability [9, 41] 99.9% | viability [9, 45] 88.7% | viability [9, 46] 97.8% | viability [9, 49] 84.6% | viability [9, 50] 97.3%
0.842: fold change [7, 14]
9490: cell count [7, 16]

COc1cc2ncnc(Nc3cccc(Br)c3)c2cc1OC
2.47: SSMD [11]
7590: cell count [11]
inactive: outcome [2] | plate-normalised HSF1 focus index [11] 1.15
active: AC50 [1] 2.09 µM | AC50 [10] 14.8 µM | AC50 [3] 16.6 µM | AC50 [6] 20.9 µM

CO[C@H]1C[C@@H]2CC[C@@H](C)[C@@](O)(O2)C(=O)C(=O)N2CCCC[C@H]2C(=O)O[C@H]([C@H](C)C[C@@H]2CC[C@@H](OC(=O)C(C)(CO)CO)[C@H](OC)C2)CC(=O)[C@H](C)/C=C(\C)[C@@H](O)[C@@H](OC)C(=O)[C@H](C)C[C@H](C)/C=C/C=C/C=C/1C
0.578: SSMD [11]
6900: cell count [11]
inactive: outcome [2] | plate-normalised HSF1 focus index [11] 1.05
active: AC50 [1] 14.4 µM | AC50 [3] 12.9 µM | AC50 [4] 9.35 µM | AC50 [6] 14.4 µM

COc1ccc(-c2oc3c(CC=C(C)C)c(OC4O[C@H](CO)[C@@H](O)[C@H](O)[C@H]4O)cc(O)c3c(=O)c2OC2O[C@@H](C)[C@H](O)[C@@H](O)[C@H]2O)cc1 (stereo partly specified)
inactive: outcome [1] | outcome [2] | outcome [3] | outcome [6] | outcome [12]
active: AC50 [5] 14.8 µM | AC50 [4] 14.8 µM

COc1cc(C(C)C)c2c(c1)S(=O)(=O)N(COc1cc(=O)n3cccc(OCCN4CCCCC4)c3n1)C2=O
active: AC50 [1] 23.5 µM | AC50 [3] 20.9 µM
inactive: outcome [2]

O=C(O)Cn1nnc(-c2cc(N3CCC(Oc4cc(F)ccc4Br)CC3)no2)n1
0.826: fold change [7, 14]
6300: cell count [7, 15]
7120: cell count [7, 16]
0.855: z-score [8, 18]
inactive: outcome [1] | outcome [2] | outcome [5] | outcome [10] | outcome [4] | outcome [6] | outcome [12] | fold change [7, 13] 0.885 | z-score [8, 17] -0.382

CC(C)(C)c1cc(NC(=O)Nc2ccc(-c3cn4c(n3)sc3cc(OCCN5CCOCC5)ccc34)cc2)no1
6510: cell count [7, 16]
0.781: fold change [7, 14]
6520: cell count [7, 15]
inactive: outcome [2] | outcome [12] | fold change [7, 13] 1 | plate-normalised HSF1 focus index [11] 1.05 | viability [9, 19] 105% | viability [9, 20] 104% | viability [9, 23] 112% | viability [9, 27] 105% | viability [9, 31] 107% | viability [9, 32] 101% | viability [9, 33] 103% | viability [9, 35] 111% | viability [9, 36] 112% | viability [9, 39] 115% | viability [9, 40] 108% | viability [9, 43] 108% | viability [9, 44] 128% | viability [9, 47] 100% | viability [9, 48] 107%
active: AC50 [1] 23.5 µM | AC50 [10] 14.8 µM | AC50 [3] 16.6 µM | AC50 [6] 20.9 µM | z-score [8, 17] 4.33 | viability [9, 21] 87.1% | viability [9, 22] 82.2% | viability [9, 24] 95% | viability [9, 25] 93.1% | viability [9, 26] 87% | viability [9, 28] 88.6% | viability [9, 29] 91.7% | viability [9, 30] 93.5% | viability [9, 34] 93.7% | viability [9, 37] 86.7% | viability [9, 38] 90.6% | viability [9, 41] 82.2% | viability [9, 42] 99% | viability [9, 45] 83.4% | viability [9, 46] 87.4% | viability [9, 49] 31.2% | viability [9, 50] 70.6%
0.734: SSMD [11]
-2.86: z-score [8, 18]
7630: cell count [11]
